The supplement of paper PMC10037445
Whole data set: some 2,900 compounds, median “NF-kB SEAP reporter activity, fold change vs agonist alone” near 0.99, cut for the highest 2% near 2.6. The list comes from a sample in which the highest values are over-represented; it also holds similar structures and randomly drawn compounds.

How the values were obtained:
RAW-Dual [1] = test: NF-kB SEAP reporter activity, fold change vs agonist alone; higher = enhanced NF-kB activity
Outline: (§1)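 RAW-Dual macrophages (50,000 cells/well in DMEM, 384-well plates) received 50 nL of library stock by pin tool, then a PRR agonist 1 h later, and were kept at 37 °C, 5% CO2. After 20 hours, supernatant was read for IRF by QuantiLuc luminescence and for NF-κB by QuantiBlue absorbance at 620 nm. Reporter activity is fold change over agonist-alone wells. Cytotoxic wells had IncuCyte confluency below 70% of agonist controls in both mask sets.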

RAW-Dual [2] = test: NF-kB SEAP reporter activity, fold change vs agonist alone; cytotoxicity flag (confluency mask): not cytotoxic; higher = enhanced NF-kB activity
Outline: as §1

RAW-Dual [3] = test: NF-kB SEAP reporter activity, fold change vs agonist alone; cytotoxicity flag (confluency mask): cytotoxic (confluency <70% of control); higher = enhanced NF-kB activity
Outline: as §1

[4] = library stock concentration (final ~1000-fold dilution): 10 mM, cytotoxicity flag (confluency mask): not cytotoxic, agonist: MPLA (TLR4) […]
[5] = agonist: ODN 1826 (TLR9) 0.5 ug/mL
[6] = agonist: Pam2CSK4 (TLR2/6) 0.1 ug/mL
[7] = agonist: Pam3CSK4 (TLR2/1) 0.1 ug/mL
[8] = library stock concentration (final ~1000-fold dilution): 10 mM, cytotoxicity flag (confluency mask): not cytotoxic, agonist: Imiquimod (TLR7) […]

CC(C)OC(=O)CCC/C=C\CC1C(O)CC(O)C1CCC(O)CCc1ccccc1 (stereo not drawn)
NF-kB SEAP reporter activity (RAW-Dual [1]; [4]): 1.43

CC(C)OC(=O)CCC/C=C\CC1C(O)CC(O)C1CCC(O)CCc1ccccc1 (stereo not drawn) (library stock concentration (final ~1000-fold dilution): 10 mM)
NF-kB SEAP reporter activity (RAW-Dual [2]; agonist: LPS (TLR4) 0.1 ug/mL): 1.4
NF-kB SEAP reporter activity (RAW-Dual [2]; [5]): 0.911
NF-kB SEAP reporter activity (RAW-Dual [2]; [6]): 1.1
NF-kB SEAP reporter activity (RAW-Dual [2]; [7]): 0.929

COc1cc(OC)c(/C=C2/C(=O)Nc3ccccc32)c(OC)c1 (library stock concentration (final ~1000-fold dilution): 10 mM)
NF-kB SEAP reporter activity (RAW-Dual [2]; agonist: LPS (TLR4) 0.1 ug/mL): 3.21
NF-kB SEAP reporter activity (RAW-Dual [2]; [5]): 2.56
NF-kB SEAP reporter activity (RAW-Dual [2]; [6]): 1.33
NF-kB SEAP reporter activity (RAW-Dual [2]; [7]): 1.92

COc1ccc(C(=C2C(=O)Nc3ccccc32)c2ccc(OC)cc2)cc1 (library stock concentration (final ~1000-fold dilution): 10 mM)
NF-kB SEAP reporter activity (RAW-Dual [2]; agonist: LPS (TLR4) 0.1 ug/mL): 1.04
NF-kB SEAP reporter activity (RAW-Dual [2]; [5]): 0.585
NF-kB SEAP reporter activity (RAW-Dual [2]; [6]): 0.692
NF-kB SEAP reporter activity (RAW-Dual [2]; [7]): 0.323

Cc1c[nH]c(C=C2C(=O)Nc3ccccc32)c1CCC(=O)O (library stock concentration (final ~1000-fold dilution): 10 mM)
NF-kB SEAP reporter activity (RAW-Dual [2]; agonist: LPS (TLR4) 0.1 ug/mL): 0.665
NF-kB SEAP reporter activity (RAW-Dual [2]; [5]): 0.926
NF-kB SEAP reporter activity (RAW-Dual [2]; [6]): 0.983
NF-kB SEAP reporter activity (RAW-Dual [2]; [7]): 0.647

Cc1c[nH]c(C=C2C(=O)Nc3ccccc32)c1CCC(=O)O
NF-kB SEAP reporter activity (RAW-Dual [1]; [8]): 0.662
NF-kB SEAP reporter activity (RAW-Dual [1]; [4]): 0.848

COc1ccc(C(=C2C(=O)Nc3ccccc32)c2ccc(OC)cc2)cc1
NF-kB SEAP reporter activity (RAW-Dual [1]; [8]): 0.748
NF-kB SEAP reporter activity (RAW-Dual [1]; [4]): 0.978

COc1cc(OC)c(/C=C2/C(=O)Nc3ccccc32)c(OC)c1
NF-kB SEAP reporter activity (RAW-Dual [1]; [8]): 1.62
NF-kB SEAP reporter activity (RAW-Dual [1]; [4]): 1.67

NC(N)=NCCCC(N)C(=O)NC(CCCN=C(N)N)C(=O)N1CCCC1C(=O)N1CC(O)CC1C(=O)NCC(=O)NC(Cc1cccs1)C(=O)NC(CO)C(=O)N1Cc2ccccc2CC1C(=O)N1C(C(=O)NC(CCCN=C(N)N)C(=O)O)CC2CCCCC21 (stereo not drawn)
NF-kB SEAP reporter activity (RAW-Dual [1]; library stock concentration (final ~1000-fold dilution): 2 mM water, cytotoxicity flag (confluency mask): not cytotoxic, agonist: Imiquimod (TLR7) […]): 0.945
NF-kB SEAP reporter activity (RAW-Dual [1]; library stock concentration (final ~1000-fold dilution): 2 mM water, cytotoxicity flag (confluency mask): not cytotoxic, agonist: MPLA (TLR4) […]): 1.05

NC(N)=NCCCC(N)C(=O)NC(CCCN=C(N)N)C(=O)N1CCCC1C(=O)N1CC(O)CC1C(=O)NCC(=O)NC(Cc1cccs1)C(=O)NC(CO)C(=O)N1Cc2ccccc2CC1C(=O)N1C(C(=O)NC(CCCN=C(N)N)C(=O)O)CC2CCCCC21 (stereo not drawn) (library stock concentration (final ~1000-fold dilution): 2 mM water)
NF-kB SEAP reporter activity (RAW-Dual [2]; agonist: LPS (TLR4) 0.1 ug/mL): 0.985
NF-kB SEAP reporter activity (RAW-Dual [2]; [5]): 1.06
NF-kB SEAP reporter activity (RAW-Dual [2]; [6]): 1.1
NF-kB SEAP reporter activity (RAW-Dual [2]; [7]): 0.962

CC12CC(O)C3CC1(O[C@@H]1O[C@H](CO)[C@@H](O)[C@H](O)[C@H]1O)C3(COC(=O)c1ccccc1)C(=O)O2 (stereo partly drawn)
NF-kB SEAP reporter activity (RAW-Dual [1]; [8]): 1.03
NF-kB SEAP reporter activity (RAW-Dual [1]; [4]): 1.03

CC12CC(O)C3CC1(O[C@@H]1O[C@H](CO)[C@@H](O)[C@H](O)[C@H]1O)C3(COC(=O)c1ccccc1)C(=O)O2 (stereo partly drawn) (library stock concentration (final ~1000-fold dilution): 10 mM)
NF-kB SEAP reporter activity (RAW-Dual [2]; agonist: LPS (TLR4) 0.1 ug/mL): 1.24
NF-kB SEAP reporter activity (RAW-Dual [2]; [5]): 1.12
NF-kB SEAP reporter activity (RAW-Dual [2]; [6]): 1.1
NF-kB SEAP reporter activity (RAW-Dual [2]; [7]): 1.06

CNCCCC1c2ccccc2C=Cc2ccccc21.Cl
NF-kB SEAP reporter activity (RAW-Dual [1]; library stock concentration (final ~1000-fold dilution): 10 mM, cytotoxicity flag (confluency mask): cytotoxic (confluency <70% of control), agonist: Imiquimod (TLR7) […]): 1.28
NF-kB SEAP reporter activity (RAW-Dual [1]; library stock concentration (final ~1000-fold dilution): 10 mM, cytotoxicity flag (confluency mask): cytotoxic (confluency <70% of control), agonist: MPLA (TLR4) […]): 1.62

CNCCCC1c2ccccc2C=Cc2ccccc21.Cl (library stock concentration (final ~1000-fold dilution): 10 mM)
NF-kB SEAP reporter activity (RAW-Dual [3]; agonist: LPS (TLR4) 0.1 ug/mL): 0.947
NF-kB SEAP reporter activity (RAW-Dual [3]; [5]): 0.644
NF-kB SEAP reporter activity (RAW-Dual [3]; [6]): 0.63
NF-kB SEAP reporter activity (RAW-Dual [3]; [7]): 0.687

CCCCNc1ccc(C(=O)OCCN(C)C)cc1.Cl (library stock concentration (final ~1000-fold dilution): 10 mM)
NF-kB SEAP reporter activity (RAW-Dual [2]; agonist: LPS (TLR4) 0.1 ug/mL): 1.38
NF-kB SEAP reporter activity (RAW-Dual [2]; [5]): 0.759
NF-kB SEAP reporter activity (RAW-Dual [2]; [6]): 1.13
NF-kB SEAP reporter activity (RAW-Dual [2]; [7]): 1.17

CCCCNNC(=O)c1ccc(Br)cc1
NF-kB SEAP reporter activity (RAW-Dual [1]; [8]): 1.95
NF-kB SEAP reporter activity (RAW-Dual [1]; [4]): 2.28

CCCCNc1ccc(C(=O)OCCN(C)C)cc1.Cl
NF-kB SEAP reporter activity (RAW-Dual [1]; [8]): 0.843
NF-kB SEAP reporter activity (RAW-Dual [1]; [4]): 1.04

O=C(CCNNC(=O)c1ccncc1)NCc1ccccc1
NF-kB SEAP reporter activity (RAW-Dual [1]; [8]): 0.939
NF-kB SEAP reporter activity (RAW-Dual [1]; [4]): 1

O=C(CCNNC(=O)c1ccncc1)NCc1ccccc1 (library stock concentration (final ~1000-fold dilution): 10 mM)
NF-kB SEAP reporter activity (RAW-Dual [2]; agonist: LPS (TLR4) 0.1 ug/mL): 0.997
NF-kB SEAP reporter activity (RAW-Dual [2]; [5]): 1.03
NF-kB SEAP reporter activity (RAW-Dual [2]; [6]): 0.962
NF-kB SEAP reporter activity (RAW-Dual [2]; [7]): 0.955

CCCCNNC(=O)c1ccc(Br)cc1 (library stock concentration (final ~1000-fold dilution): 10 mM)
NF-kB SEAP reporter activity (RAW-Dual [2]; agonist: LPS (TLR4) 0.1 ug/mL): 3.15
NF-kB SEAP reporter activity (RAW-Dual [2]; [5]): 2.18
NF-kB SEAP reporter activity (RAW-Dual [2]; [6]): 0.64
NF-kB SEAP reporter activity (RAW-Dual [2]; [7]): 0.656

CS(=O)(=O)n1cc2c(n1)CN(C1COC(c3cc(F)ccc3F)C(N)C1)C2 (stereo not drawn) (library stock concentration (final ~1000-fold dilution): 10 mM)
NF-kB SEAP reporter activity (RAW-Dual [2]; agonist: LPS (TLR4) 0.1 ug/mL): 1.1
NF-kB SEAP reporter activity (RAW-Dual [2]; [5]): 0.91
NF-kB SEAP reporter activity (RAW-Dual [2]; [6]): 1
NF-kB SEAP reporter activity (RAW-Dual [2]; [7]): 0.974

CS(=O)(=O)n1cc2c(n1)CN(C1COC(c3cc(F)ccc3F)C(N)C1)C2 (stereo not drawn)
NF-kB SEAP reporter activity (RAW-Dual [1]; [8]): 0.931
NF-kB SEAP reporter activity (RAW-Dual [1]; [4]): 1.03

O=C(NCCN1CCOCC1)c1ccc(Cl)cc1
NF-kB SEAP reporter activity (RAW-Dual [1]; [8]): 1.74
NF-kB SEAP reporter activity (RAW-Dual [1]; [4]): 1.82

O=C(Cc1ccc(-c2ccc(OCCN3CCOCC3)cc2)cn1)NCc1ccccc1
NF-kB SEAP reporter activity (RAW-Dual [1]; [8]): 2.63
NF-kB SEAP reporter activity (RAW-Dual [1]; [4]): 2.26

O=C(Cc1ccc(-c2ccc(OCCN3CCOCC3)cc2)cn1)NCc1ccccc1 (library stock concentration (final ~1000-fold dilution): 10 mM)
NF-kB SEAP reporter activity (RAW-Dual [2]; agonist: LPS (TLR4) 0.1 ug/mL): 4.55
NF-kB SEAP reporter activity (RAW-Dual [2]; [5]): 3.36
NF-kB SEAP reporter activity (RAW-Dual [2]; [6]): 2
NF-kB SEAP reporter activity (RAW-Dual [2]; [7]): 2.39

Cc1ccc(-n2nc(C(C)(C)C)cc2NC(=O)Nc2ccc(OCCN3CCOCC3)c3ccccc23)cc1
NF-kB SEAP reporter activity (RAW-Dual [1]; [8]): 0.455
NF-kB SEAP reporter activity (RAW-Dual [1]; [4]): 0.804

O=C(NCCN1CCOCC1)c1ccc(Cl)cc1 (library stock concentration (final ~1000-fold dilution): 10 mM)
NF-kB SEAP reporter activity (RAW-Dual [2]; agonist: LPS (TLR4) 0.1 ug/mL): 1.32
NF-kB SEAP reporter activity (RAW-Dual [2]; [5]): 1.86
NF-kB SEAP reporter activity (RAW-Dual [2]; [6]): 1.18
NF-kB SEAP reporter activity (RAW-Dual [2]; [7]): 1.17

Cc1ccc(-n2nc(C(C)(C)C)cc2NC(=O)Nc2ccc(OCCN3CCOCC3)c3ccccc23)cc1 (library stock concentration (final ~1000-fold dilution): 10 mM)
NF-kB SEAP reporter activity (RAW-Dual [2]; agonist: LPS (TLR4) 0.1 ug/mL): 0.477
NF-kB SEAP reporter activity (RAW-Dual [2]; [5]): 0.449
NF-kB SEAP reporter activity (RAW-Dual [2]; [6]): 0.129
NF-kB SEAP reporter activity (RAW-Dual [2]; [7]): 0.226
